Test results from PubChem BioAssay AID1159580 (chemical genetic matrix, 2015).
About 2,000 (36%) of roughly 5,500 compounds were called active. Inconclusive results (about 18%) are left out. Rule as the data show it: active = normalized growth mostly below about 0.91 (no sharp cut-off); inconclusive = no clear call, values can overlap the other calls; inactive = mostly above about 0.92. The list shows a part of the results. Where a SMILES comes first, the peptide text is derived from it.

Experiment: chemical genetic growth profiling, strain panel (AID 1159580);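 also: tested at 20 µM; growth read once vehicle control cultures reached saturation at 30 °C; 1 = growth at the plate median or of vehicle wells; lower values mean less growth of the strain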
Conditions: growth OD

Measured: normalized growth

CC(=O)N[C@@H](CC(=O)O)C(=O)N[C@@H](CCC(=O)O)C(=O)O (Ac-Asp-Glu-OH)
inactive: S. cerevisiae deletion strains, locus YJR075W, strain HOC1, active compounds read low 1.01 | S. cerevisiae deletion strains, locus YKL009W, strain mrt4, active compounds read low 0.987 | S. cerevisiae deletion strains, locus YKL068W, active compounds read low 0.997 | S. cerevisiae deletion strains, locus YKL085W, strain MDH1 (second series), active compounds read low 0.985 | S. cerevisiae deletion strains, locus YKL085W, strain MDH1, active compounds read low 0.985 | S. cerevisiae deletion strains, locus YKL160W, strain elf1, active compounds read low 1.01 | S. cerevisiae deletion strains, locus YKL190W, strain CNB1, active compounds read low 1.02 | S. cerevisiae deletion strains, locus YKR001C, strain vps1, active compounds read low 0.989 | S. cerevisiae deletion strains, locus YKR026C, strain gcn3, active compounds read low 1 | S. cerevisiae deletion strains, locus YKR091W, strain srl3, active compounds read low 0.996 | S. cerevisiae deletion strains, locus YLL001W, strain dnm1, active compounds read low 0.994 | S. cerevisiae deletion strains, locus YLL026W, active compounds read low 1 | S. cerevisiae deletion strains, locus YLL041C, strain sdh2, active compounds read low 1 | S. cerevisiae deletion strains, locus YLR027C, strain aat2, active compounds read low 1.01 | S. cerevisiae deletion strains, locus YLR039C, strain RIC1, active compounds read low 1.04 | S. cerevisiae deletion strains, locus YLR058C, strain SHM2, active compounds read low 1.01 | S. cerevisiae deletion strains, locus YLR102C, strain apc9, active compounds read low 0.984 | S. cerevisiae deletion strains, locus YLR113W, strain HOG1, active compounds read low 0.987 | S. cerevisiae deletion strains, locus YLR221C, strain rsa3, active compounds read low 1 | S. cerevisiae deletion strains, locus YLR258W, strain gsy2, active compounds read low 0.992 | S. cerevisiae deletion strains, locus YLR262C, strain YPT6 (second series), active compounds read low 1.02 | S. cerevisiae deletion strains, locus YLR262C, strain YPT6, active compounds read low 1.04 | S. cerevisiae deletion strains, locus YLR268W, strain sec22, active compounds read low 0.981 | S. cerevisiae deletion strains, locus YLR320W, strain mms22, active compounds read low 1 | S. cerevisiae deletion strains, locus YLR330W, strain CHS5, active compounds read low 1.02 | S. cerevisiae deletion strains, locus YLR342W, strain FKS1 (second series), active compounds read low 0.996 | S. cerevisiae deletion strains, locus YLR342W, strain FKS1, active compounds read low 1 | S. cerevisiae deletion strains, locus YLR357W, strain rsc2, active compounds read low 0.987 | S. cerevisiae deletion strains, locus YLR370C, strain arc18, active compounds read low 1.02 | S. cerevisiae deletion strains, locus YLR371W, strain rom2, active compounds read low 0.99 | S. cerevisiae deletion strains, locus YLR384C, strain iki3, active compounds read low 0.998 | S. cerevisiae deletion strains, locus YLR418C, strain cdc73, active compounds read low 0.982 | S. cerevisiae deletion strains, locus YML016C, strain PPZ1, active compounds read low 1.02 | S. cerevisiae deletion strains, locus YML032C, strain rad52, active compounds read low 0.985 | S. cerevisiae deletion strains, locus YML120C, strain ndi1, active compounds read low 1.01 | S. cerevisiae deletion strains, locus YML124C, strain tub3, active compounds read low 0.984 | S. cerevisiae deletion strains, locus YMR058W, strain fet3, active compounds read low 1.01 | S. cerevisiae deletion strains, locus YMR078C, strain ctf18, active compounds read low 1 | S. cerevisiae deletion strains, locus YMR125W, strain sto1, active compounds read low 0.987 | S. cerevisiae deletion strains, locus YMR129W, active compounds read low 1.01 | S. cerevisiae deletion strains, locus YMR205C, strain PFK2, active compounds read low 0.967 | S. cerevisiae deletion strains, locus YMR223W, strain ubp8, active compounds read low 0.983 | S. cerevisiae deletion strains, locus YMR231W, strain pep5, active compounds read low 1.01 | S. cerevisiae deletion strains, locus YMR263W, strain SAP30, active compounds read low 1.03 | S. cerevisiae deletion strains, locus YMR307W, strain GAS1, active compounds read low 1.01 | S. cerevisiae deletion strains, locus YNL067W, strain RPL9B, active compounds read low 1.02 | S. cerevisiae deletion strains, locus YNL071W, strain lat1, active compounds read low 1.02 | S. cerevisiae deletion strains, locus YNL128W, strain TEP1, active compounds read low 1.02 | S. cerevisiae deletion strains, locus YNL153C, strain GIM3, active compounds read low 1.01 | S. cerevisiae deletion strains, locus YNL183C, strain NPR1, active compounds read low 0.894 | S. cerevisiae deletion strains, locus YNL209W, strain ssb2, active compounds read low 0.997 | S. cerevisiae deletion strains, locus YNL233W, strain BNI4, active compounds read low 1.02 | S. cerevisiae deletion strains, locus YNL248C, strain rpa49, active compounds read low 1.01 | S. cerevisiae deletion strains, locus YNL250W, strain rad50, active compounds read low 0.982 | S. cerevisiae deletion strains, locus YNL271C, strain bni1, active compounds read low 0.984 | S. cerevisiae deletion strains, locus YNL298W, strain CLA4, active compounds read low 0.987 | S. cerevisiae deletion strains, locus YNL307C, strain MCK1, active compounds read low 0.988 | S. cerevisiae deletion strains, locus YNL322C, strain KRE1 (second series), active compounds read low 1 | S. cerevisiae deletion strains, locus YNL322C, strain KRE1, active compounds read low 1.01 | S. cerevisiae deletion strains, locus YNR049C, strain mso1, active compounds read low 1.01 | S. cerevisiae deletion strains, locus YNR052C, strain pop2, active compounds read low 0.991 | S. cerevisiae deletion strains, locus YOL006C, strain TOP1, active compounds read low 1.03 | S. cerevisiae deletion strains, locus YOL012C, strain htz1 0.942 | S. cerevisiae deletion strains, locus YOL147C, strain pex11, active compounds read low 0.987 | S. cerevisiae deletion strains, locus YOR001W, strain rrp6, active compounds read low 1.01 | S. cerevisiae deletion strains, locus YOR061W, strain CKA2, active compounds read low 1.01 | S. cerevisiae deletion strains, locus YOR069W, strain VPS5, active compounds read low 1.01 | S. cerevisiae deletion strains, locus YOR070C, strain gyp1, active compounds read low 1.01 | S. cerevisiae deletion strains, locus YOR080W, strain dia2, active compounds read low 0.988 | S. cerevisiae deletion strains, locus YOR083W, strain WHI5, active compounds read low 1.01 | S. cerevisiae deletion strains, locus YOR106W, strain vam3, active compounds read low 1.02 | S. cerevisiae deletion strains, locus YOR136W, strain idh2, active compounds read low 0.99 | S. cerevisiae deletion strains, locus YOR144C, strain elg1, active compounds read low 1 | S. cerevisiae deletion strains, locus YOR184W, strain ser1, active compounds read low 0.979 | S. cerevisiae deletion strains, locus YOR231W, strain MKK1, active compounds read low 0.982 | S. cerevisiae deletion strains, locus YOR265W, strain rbl2, active compounds read low 1.01 | S. cerevisiae deletion strains, locus YOR270C, strain vph1, active compounds read low 1.1 | S. cerevisiae deletion strains, locus YOR290C, strain snf2, active compounds read low 0.975 | S. cerevisiae deletion strains, locus YOR316C, strain cot1, active compounds read low 0.997 | S. cerevisiae deletion strains, locus YPL051W, strain arl3, active compounds read low 1.01 | S. cerevisiae deletion strains, locus YPL055C, strain LGE1, active compounds read low 1.02 | S. cerevisiae deletion strains, locus YPL078C, strain atp4, active compounds read low 1.03 | S. cerevisiae deletion strains, locus YPL106C, strain sse1, active compounds read low 0.975 | S. cerevisiae deletion strains, locus YPL240C, strain hsp82, active compounds read low 1.01 | S. cerevisiae deletion strains, locus YPL241C, strain CIN2, active compounds read low 1.01 | S. cerevisiae deletion strains, locus YPL256C, strain CLN2, active compounds read low 1.01 | S. cerevisiae deletion strains, locus YPR119W, strain clb2, active compounds read low 0.99 | S. cerevisiae deletion strains, locus YPR141C, strain kar3, active compounds read low 0.995 | S. cerevisiae deletion strains, locus YPR163C, strain tif3, active compounds read low 0.99 | S. cerevisiae deletion strains, locus YPR167C, strain met16, active compounds read low 0.991 | S. cerevisiae deletion strains, strain wtn01, active compounds read low 0.989 | S. cerevisiae strains, strain wild type, active compounds read low 1
